Usually AC50 stands for the concentration giving half of the maximal activity seen.

Each structure is given as a SMILES string. Activity calls are given as the source filed them. The calls were made as follows: active = hit-call score of the fitted dose curve at least 0.9, where 1 is the maximum; inactive = score below 0.9.

Assay [1] in a line: CEETOX_H295R_ESTRADIOL: CeeTox H295R High-throughput Steroidogenesis Assay for Estradiol (AID 2283440).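 Also: estradiol secreted into medium quantified by LC-MS/MS after dansyl derivatisation.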 Conditions: actives raise or lower the signal. Summed up:
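H295R, 48 h forskolin (10 uM) prestim → 48 h compound, 0.1% DMSO final. Estradiol in medium: MTBE extraction, dansyl chloride derivatization, LC-MS/MS. Fit bidirectional vs DMSO baseline; MTT viability in same wells.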

A short description of assay [2]: CEETOX_H295R_ESTRONE: CeeTox H295R High-throughput Steroidogenesis Assay for Estrone (AID 2283441).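 Also: estrone secreted into medium measured by LC-MS/MS after dansyl derivatization.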 Conditions: actives raise or lower the signal. The method, boiled down:
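H295R cells prestimulated 48 h with 10 uM forskolin, then exposed 48 h to chemicals in 0.1% DMSO final; estrone in medium extracted with MTBE, dansyl-derivatized, quantified by HPLC-MS/MS; bidirectional fitting versus DMSO, viability by MTT.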

Assay [3] in a line: CEETOX_H295R_PROG: CeeTox H295R High-throughput Steroidogenesis Assay for Progesterone (PROG) (AID 2283442). Conditions: actives raise or lower the signal. The method, boiled down:
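Progesterone read-out: HPLC-MS/MS on MTBE extracts of conditioned medium after 48 h chemical exposure of forskolin-primed (10 uM, 48 h) H295R cells. Gain or loss of signal was fitted relative to DMSO baseline.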

Read-out in assay [4]: Fatty acid synthase (Homo sapiens) (UniProt P49327)
In words: LTEA_HepaRG_FASN: Life Technologies and Expression Analysis (LTEA) Assay for Fatty Acid Synthase (FASN) using HepaRG (AID 2283448). Conditions: mRNA level, 48 h; actives raise or lower the signal. Summed up:
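Differentiated HepaRG cells in serum-free induction medium exposed 48 h in duplicate to eight half-log concentrations, top 100 uM, 0.5% DMSO. FASN mRNA by qRT-PCR normalised to ACTB, GAPDH, POLR2A; bidirectional fit versus DMSO.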

Read-out in assay [5]: Cyclin D2 (CCND2), CCND2 (gene 894)
In words: LTEA_HepaRG_CCND2: Life Technologies and Expression Analysis (LTEA) Assay for Cyclin D2 (CCND2) using HepaRG (AID 2283449).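 Also: CCND2 transcript measured by TaqMan qRT-PCR and normalised to three housekeeping genes.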 Conditions: mRNA level, 48 h; actives raise or lower the signal. The method, boiled down: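 Chemicals in 0.5% DMSO, eight half-log concentrations from 100 uM top, were applied in duplicate for 48 h to human HepaRG cells in serum-free induction medium. CCND2 mRNA by TaqMan qRT-PCR, normalised to ACTB/GAPDH/POLR2A; bidirectional fit versus DMSO.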

Read-out in assay [6]: Cyclin Dependent Kinase Inhibitor 1A (CDKN1A), CDKN1A (gene 1026)
In words: LTEA_HepaRG_CDKN1A: Life Technologies and Expression Analysis (LTEA) Assay for Cyclin Dependent Kinase Inhibitor 1A (CDKN1A) using HepaRG (AID 2283450). Conditions: mRNA level, 48 h; actives raise or lower the signal. The method, boiled down: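 HepaRG, 48 h dosing, 8-pt half-log series from 100 uM top, 0.5% DMSO vehicle, duplicates. Readout: TaqMan qRT-PCR of CDKN1A transcript, housekeeping-normalized (ACTB, GAPDH, POLR2A). Up/down curve fit relative to DMSO.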

Read-out in assay [7]: Cyclin D1 (CCND1), CCND1 (gene 595)
In words: LTEA_HepaRG_CCND1: Life Technologies and Expression Analysis (LTEA) Assay for Cyclin D1 (CCND1) using HepaRG (AID 2283451). Conditions: mRNA level, 48 h; actives raise or lower the signal. The method, boiled down: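 qRT-PCR (Fluidigm 96.96 array) read-out of transcript level, housekeeping-normalized (ACTB/GAPDH/POLR2A). HepaRG cells, 48 h chemical exposure, 8-point half-log series from 100 uM, 0.5% DMSO vehicle; gain or loss relative to DMSO baseline.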

Read-out in assay [8]: catalase (CAT), CAT (gene 847)
In words: LTEA_HepaRG_CAT: Life Technologies and Expression Analysis (LTEA) Assay for catalase (CAT) using HepaRG (AID 2283452). Conditions: mRNA level, 48 h; actives raise or lower the signal. The method, boiled down: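 HepaRG cells in serum-free induction medium, 0.5% DMSO vehicle, exposed 48 h in duplicate over 8 half-log concentrations from 100 uM. CAT mRNA measured by qRT-PCR, normalized to ACTB, GAPDH, POLR2A; bidirectional fit versus DMSO.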

Read-out in assay [9]: flavin-containing dimethylaniline monooxygenases 3 (FMO3), FMO3 (gene 2328)
In words: LTEA_HepaRG_FMO3: Life Technologies and Expression Analysis (LTEA) Assay for flavin-containing dimethylaniline monooxygenases 3 (FMO3) using HepaRG (AID 2283453). Conditions: mRNA level, 48 h; actives raise or lower the signal. The method, boiled down:
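Differentiated HepaRG cells in serum-free induction medium, exposed 48 h in duplicate to 8 half-log concentrations up to 100 uM in 0.5% DMSO. FMO3 mRNA by qRT-PCR, normalized to ACTB, GAPDH, POLR2A; bidirectional fit vs DMSO.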

Read-out in assay [10]: Cytochrome P450 (CYP1A1), CYP1A1 (gene 1543)
In words: LTEA_HepaRG_CYP1A1: Life Technologies and Expression Analysis (LTEA) Assay for Cytochrome P450 (CYP1A1) using HepaRG (AID 2283454). Conditions: mRNA level, 48 h; actives raise or lower the signal. Summed up: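 qRT-PCR read-out: CYP1A1 transcript normalized to three housekeeping genes, fitted bidirectionally against 0.5% DMSO vehicle baseline. Human HepaRG cells, 48 h chemical exposure, 8-point half-log series topping at 100 uM.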

Read-out in assay [11]: CFLAR gene, CFLAR (gene 8837)
In words: LTEA_HepaRG_CFLAR: Life Technologies and Expression Analysis (LTEA) Assay for CFLAR gene using HepaRG (AID 2283455). Conditions: mRNA level, 48 h; actives raise or lower the signal. Summed up: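 Differentiated HepaRG cells in serum-free induction medium were exposed 48 h in duplicate to eight half-log concentrations up to 100 uM in 0.5% DMSO; mRNA measured by TaqMan qRT-PCR, normalized to ACTB, GAPDH, POLR2A; bidirectional fitting versus DMSO.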

Read-out in assay [12]: Forkhead box O1 (FOXO1), FOXO1 (gene 2308)
In words: LTEA_HepaRG_FOXO1: Life Technologies and Expression Analysis (LTEA) Assay for Forkhead box O1 (FOXO1) using HepaRG (AID 2283456). Conditions: mRNA level, 48 h; actives raise or lower the signal. The method, boiled down: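 Differentiated HepaRG cells, in serum-free induction medium with 0.5% DMSO, exposed 48 h in duplicate to 8-point half-log series from 100 uM. FOXO1 mRNA measured by TaqMan qRT-PCR, normalized to ACTB, GAPDH, POLR2A; bidirectional fit versus DMSO.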

Read-out in assay [13]: growth arrest and DNA damage 45 (GADD45A), GADD45A (gene 1647)
In words: LTEA_HepaRG_GADD45A: Life Technologies and Expression Analysis (LTEA) Assay for growth arrest and DNA damage 45 (GADD45A) using HepaRG (AID 2283458). Conditions: mRNA level, 48 h; actives raise or lower the signal. The method, boiled down:
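Differentiated HepaRG cells exposed 48 h in serum-free induction medium to 8 concentrations, top 100 uM in half-log steps, 0.5% DMSO. GADD45A mRNA quantified by qRT-PCR, normalized to ACTB, GAPDH and POLR2A; bidirectional fit versus DMSO.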

Read-out in assay [14]: Forkhead box O3 (FOXO3), FOXO3 (gene 2309)
In words: LTEA_HepaRG_FOXO3: Life Technologies and Expression Analysis (LTEA) Assay for Forkhead box O3 (FOXO3) using HepaRG (AID 2283459). Conditions: mRNA level, 48 h; actives raise or lower the signal. The method, boiled down: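 Differentiated human HepaRG cells, 48 h post-plating, exposed in duplicate for 48 h in serum-free induction medium; 8-point half-log series from 100 uM in 0.5% DMSO. FOXO3 mRNA by TaqMan qRT-PCR, normalized to ACTB/GAPDH/POLR2A; bidirectional fit versus DMSO.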

Assay [15] in a line: CEETOX_H295R_CORTIC: CeeTox H295R High-throughput Steroidogenesis Assay for Corticosterone (CORTIC) (AID 2283437).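 Also: corticosterone secreted into medium quantified by mass spectrometry.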 Conditions: actives raise or lower the signal. The method, boiled down: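 H295R adrenal cells prestimulated 48 hours with 10 uM forskolin, then exposed 48 hours to chemical in 0.1% DMSO. Corticosterone in medium measured by HPLC-MS/MS after MTBE extraction; MTT viability in the same wells; bidirectional fit versus DMSO.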

The nature of assay [16]: CEETOX_H295R_CORTISOL: CeeTox H295R High-throughput Steroidogenesis Assay for Cortisol (AID 2283438).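 Also: cortisol secreted into medium quantified by LC-MS/MS.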 Conditions: actives raise or lower the signal. Summed up:
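Forskolin-primed H295R cells (10 uM, 48 h) treated 48 h with test chemical in 0.1% DMSO. Cortisol in medium quantified by MTBE extraction and HPLC-MS/MS; bidirectional fit vs DMSO, MTT viability in same wells.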

Assay [17] can be described thus: CEETOX_H295R_DOC: CeeTox H295R High-throughput Steroidogenesis Assay for DOC (AID 2283439). Conditions: actives raise or lower the signal. The method, boiled down:
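H295R cells prestimulated 48 h with 10 uM forskolin, then exposed 48 h to test chemical (0.1% DMSO final). Medium 11-deoxycorticosterone measured by HPLC-MS/MS after MTBE extraction; bidirectional fit vs DMSO, viability checked by MTT in same wells.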

Read-out in assay [18]: Tumor necrosis factor receptor superfamily member 6 (Homo sapiens) (UniProt P25445)
In words: LTEA_HepaRG_FAS: Life Technologies and Expression Analysis (LTEA) Assay for Fas cell surface death receptor (FAS) using HepaRG (AID 2283447). Conditions: mRNA level, 48 h; actives raise or lower the signal. The method, boiled down:
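Differentiated HepaRG cells in serum-free induction medium were exposed 48 h to 8 half-log concentrations up to 100 uM in 0.5% DMSO, in duplicate. FAS mRNA was measured by qRT-PCR normalised to ACTB, GAPDH and POLR2A; bidirectional fit versus DMSO.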

Assay [19] is described as follows: CEETOX_H295R_ANDR: CeeTox H295R High-throughput Steroidogenesis Assay for Androstenedione (ANDR) (AID 2283436). Conditions: actives raise or lower the signal. Summed up: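 H295R cells, following OECD 456 with minor changes, exposed to chemicals for 48 h. Androstenedione in the medium was quantified by HPLC-MS/MS after MTBE extraction. Fitting was bidirectional versus DMSO; chemicals were diluted until MTT viability was ≥70%.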

The nature of assay [20]: CEETOX_H295R_TESTO: CeeTox H295R High-throughput Steroidogenesis Assay for Testosterone (TESTO) (AID 2283457). Conditions: actives raise or lower the signal. The method, boiled down:
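Readout: testosterone quantified by HPLC-MS/MS (C18, ESI positive) after MTBE liquid-liquid extraction of culture medium. Cells were H295R, 48 h chemical exposure per OECD 456 with modifications. Gain or loss of signal fitted relative to DMSO.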

Sequence of Fatty acid synthase (Homo sapiens) (P49327 whole entry, looked up): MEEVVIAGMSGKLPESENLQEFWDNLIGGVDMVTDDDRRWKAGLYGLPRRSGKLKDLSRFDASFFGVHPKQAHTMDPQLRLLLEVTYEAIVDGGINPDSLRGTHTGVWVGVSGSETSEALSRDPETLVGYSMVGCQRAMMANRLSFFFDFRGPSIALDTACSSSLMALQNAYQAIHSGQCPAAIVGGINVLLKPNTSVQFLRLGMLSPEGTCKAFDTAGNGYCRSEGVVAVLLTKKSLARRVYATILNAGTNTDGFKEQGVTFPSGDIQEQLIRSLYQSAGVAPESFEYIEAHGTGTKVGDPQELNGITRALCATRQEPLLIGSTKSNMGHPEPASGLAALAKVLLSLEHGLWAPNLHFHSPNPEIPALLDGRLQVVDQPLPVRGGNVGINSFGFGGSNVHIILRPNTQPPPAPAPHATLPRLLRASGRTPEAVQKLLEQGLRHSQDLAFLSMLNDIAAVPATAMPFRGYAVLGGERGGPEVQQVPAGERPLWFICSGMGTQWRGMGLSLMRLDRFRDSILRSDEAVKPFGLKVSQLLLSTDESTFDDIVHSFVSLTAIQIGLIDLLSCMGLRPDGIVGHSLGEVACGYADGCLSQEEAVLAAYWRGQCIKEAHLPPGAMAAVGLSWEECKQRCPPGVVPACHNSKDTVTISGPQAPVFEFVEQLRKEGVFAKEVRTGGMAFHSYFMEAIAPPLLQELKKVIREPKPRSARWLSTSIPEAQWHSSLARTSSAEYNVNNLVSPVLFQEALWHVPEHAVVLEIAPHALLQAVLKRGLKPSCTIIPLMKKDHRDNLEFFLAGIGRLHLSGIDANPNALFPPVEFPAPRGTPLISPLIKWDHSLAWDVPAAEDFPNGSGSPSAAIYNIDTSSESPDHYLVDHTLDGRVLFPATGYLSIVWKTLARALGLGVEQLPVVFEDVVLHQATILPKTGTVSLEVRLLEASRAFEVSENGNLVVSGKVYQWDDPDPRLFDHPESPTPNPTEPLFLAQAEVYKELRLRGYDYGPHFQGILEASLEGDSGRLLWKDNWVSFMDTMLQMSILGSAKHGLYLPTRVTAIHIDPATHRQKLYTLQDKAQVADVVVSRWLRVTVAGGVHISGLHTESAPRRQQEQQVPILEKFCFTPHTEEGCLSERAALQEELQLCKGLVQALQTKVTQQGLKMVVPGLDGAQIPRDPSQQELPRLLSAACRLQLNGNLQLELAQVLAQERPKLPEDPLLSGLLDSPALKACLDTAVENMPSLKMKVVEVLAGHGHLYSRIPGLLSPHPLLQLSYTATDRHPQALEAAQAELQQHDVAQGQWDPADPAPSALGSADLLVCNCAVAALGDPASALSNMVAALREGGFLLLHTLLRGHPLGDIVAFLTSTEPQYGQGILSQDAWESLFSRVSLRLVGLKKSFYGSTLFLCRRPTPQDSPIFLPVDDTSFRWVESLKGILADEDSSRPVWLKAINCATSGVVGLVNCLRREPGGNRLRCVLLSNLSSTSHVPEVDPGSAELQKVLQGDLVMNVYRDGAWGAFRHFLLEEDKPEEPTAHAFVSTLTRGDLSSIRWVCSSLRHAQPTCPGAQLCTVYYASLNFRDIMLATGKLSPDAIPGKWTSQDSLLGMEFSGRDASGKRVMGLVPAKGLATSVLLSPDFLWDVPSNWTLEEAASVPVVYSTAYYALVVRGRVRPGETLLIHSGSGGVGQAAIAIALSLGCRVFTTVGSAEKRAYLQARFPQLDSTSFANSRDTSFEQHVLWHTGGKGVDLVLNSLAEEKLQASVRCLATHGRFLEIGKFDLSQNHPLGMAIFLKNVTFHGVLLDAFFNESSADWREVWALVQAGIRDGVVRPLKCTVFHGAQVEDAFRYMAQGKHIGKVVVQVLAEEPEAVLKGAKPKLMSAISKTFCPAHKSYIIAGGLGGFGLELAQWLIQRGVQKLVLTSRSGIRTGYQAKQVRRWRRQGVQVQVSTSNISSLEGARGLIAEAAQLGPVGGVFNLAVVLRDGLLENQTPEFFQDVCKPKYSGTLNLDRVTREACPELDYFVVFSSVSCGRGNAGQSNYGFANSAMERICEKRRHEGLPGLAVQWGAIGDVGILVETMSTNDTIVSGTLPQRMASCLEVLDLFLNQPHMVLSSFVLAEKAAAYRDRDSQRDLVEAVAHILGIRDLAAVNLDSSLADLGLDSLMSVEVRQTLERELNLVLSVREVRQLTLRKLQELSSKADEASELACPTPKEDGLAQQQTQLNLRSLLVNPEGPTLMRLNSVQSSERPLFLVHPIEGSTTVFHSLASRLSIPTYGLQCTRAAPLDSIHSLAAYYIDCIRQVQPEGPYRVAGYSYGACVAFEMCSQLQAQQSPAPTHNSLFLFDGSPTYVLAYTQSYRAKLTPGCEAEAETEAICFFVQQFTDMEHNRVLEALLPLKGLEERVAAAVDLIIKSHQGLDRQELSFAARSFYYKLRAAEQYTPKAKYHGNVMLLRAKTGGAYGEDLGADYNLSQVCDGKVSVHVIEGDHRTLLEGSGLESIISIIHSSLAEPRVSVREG

With `COCC(=O)N(c1c(C)cccc1C)C(C)C(=O)OC` (centres undefined), the result in [1], in assay [2], in assay [3], in assay [4], in [6] and in assay [7] was inactive. Also, the outcome in [8], in assay [9], in assay [10], in assay [11], in assay [12] and in assay [13] was inactive. The outcome in assay [14] was inactive. Also, in [5], the AC50 is 0.0815 µM (active).

Take `N#Cc1c(Cl)cccc1Cl`: the call in assay [15], in [16], in [17], in assay [1], in assay [2] and in [3] was inactive. The outcome in assay [18], in assay [4], in assay [5], in assay [6], in assay [7] and in assay [9] was inactive. Also, the molecule was called inactive in assay [11], in [12], in assay [13] and in assay [14]. For the same molecule, the AC50 in [10] is 50 µM (active).

As to `COCc1cnc(C2=NC(C)(C(C)C)C(=O)N2)c(C(=O)O)c1` (centres undefined), the molecule was called inactive in [19], in assay [15], in assay [16], in [17], in assay [1] and in assay [2]. For the same molecule, the molecule was classed as inactive in [3], in [18], in assay [4], in [5], in [6] and in assay [7]. Besides, the molecule was classed as inactive in assay [8], in assay [9], in assay [11], in assay [12], in assay [20] and in assay [13]. The result in assay [14] was inactive. In addition, the AC50 in assay [10] was 65.5 µM (active).

For `N#CN=C1SCCN1Cc1ccc(Cl)nc1`, the outcome in assay [15], in [16], in [17], in assay [3], in [4] and in assay [5] was inactive. Also, the molecule was classed as inactive in assay [7], in assay [9], in [10], in assay [11], in assay [12] and in [13]. For the same molecule, the molecule was classed as inactive in assay [14].

The record behind these values is PubChem BioAssay (EPA / NIEHS).
